# Assay results from the supplement of paper PMC8728848.
# Shown is part of a subset that was picked to be rich in the strongest signals.
# How the values were obtained:
# Test in all cases: glycan array binding signal (z-score within array); higher = stronger binding
# Details in all cases: glycan notation: IUPAC condensed, linker removed
# [1] = biological target: Fuc(a1-2)Gal(b1-3)GlcNAc(b1-2)Man(a1-3)[Fuc(a1-2)Gal(b1-3)GlcNAc(b1-2)Man(a1-6)]Man(b1-4)GlcNAc(b1-4)[Fuc(a1-6)]GlcNAc
# Outline: (§1)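 Arrays were curated from the Consortium for Functional Glycomics database, 3228 in total, and kept only where the protein sequence was available. Binding is expressed as a within-array Z-score. This score was averaged across arrays of the same protein sequence at different concentrations or buffers and across linkers, and negative values can be read as non-binding.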
# [2] = biological target: Fuc(a1-2)Gal(b1-4)[Fuc(a1-3)]GlcNAc(b1-3)GalNAc
# Outline: as §1
# [3] = biological target: Fuc(a1-2)[GalNAc(a1-3)]Gal(b1-4)Glc
# Outline: as §1
# [4] = biological target: Fuc(a1-2)[GalNAc(a1-3)]Gal(b1-4)GlcNAc(b1-2)Man(a1-3)[Fuc(a1-2)[GalNAc(a1-3)]Gal(b1-4)GlcNAc(b1-2)Man(a1-6)]Man(b1-4)GlcNAc(b1-4)GlcNAc
# Outline: as §1
# [5] = biological target: Fuc(a1-2)[GalNAc(a1-3)]Gal(b1-4)GlcNAc(b1-3)Gal(b1-4)GlcNAc
# Outline: as §1
# [6] = biological target: Fuc(a1-2)[GalNAc(a1-3)]Gal(b1-4)GlcNAc(b1-3)Gal(b1-4)GlcNAc(b1-3)Gal(b1-4)GlcNAc
# Outline: as §1
# [7] = biological target: Fuc(a1-2)[GalNAc(a1-3)]Gal(b1-4)[Fuc(a1-3)]GlcNAc(b1-3)GalNAc
# Outline: as §1
# [8] = biological target: Fuc(a1-3)[Gal(b1-4)]GlcNAc(b1-6)[Gal(b1-3)GlcNAc(b1-3)]Gal(b1-4)Glc
# Outline: as §1
# [9] = biological target: Fuc(a1-3)[Gal(b1-4)]GlcNAc6S
# Outline: as §1
# [10] = biological target: Fuc(a1-4)GlcNAc
# Outline: as §1
# [11] = biological target: Gal(a1-3)Gal(b1-3)GlcNAc(b1-3)GalNAc
# Outline: as §1
# [12] = biological target: Gal(a1-3)GalNAc
# Outline: as §1
# [13] = biological target: Gal(b1-3)GalNAc(a1-3)[Fuc(a1-2)]Gal(b1-4)Glc
# Outline: as §1
# [14] = biological target: Gal(b1-3)[Fuc(a1-4)]GlcNAc(b1-2)Man(a1-3)[Gal(b1-3)[Fuc(a1-4)]GlcNAc(b1-2)Man(a1-6)]Man(b1-4)GlcNAc(b1-4)[Fuc(a1-6)]GlcNAc
# Outline: as §1
# [15] = biological target: Gal(b1-3)[Fuc(a1-4)]GlcNAc(b1-3)Gal(b1-3)[Fuc(a1-4)]GlcNAc
# Outline: as §1
# [16] = biological target: Gal(b1-4)GlcNAc(b1-2)Man(a1-3)Man(b1-4)GlcNAc(b1-4)GlcNAc
# Outline: as §1
# [17] = biological target: Gal3S(b1-3)GalNAc
# Outline: as §1
# [18] = biological target: Gal3S(b1-3)GlcNAc
# Outline: as §1
# [19] = biological target: Gal3S(b1-4)Glc6S
# Outline: as §1
# [20] = biological target: Gal3S(b1-4)GlcNAc
# Outline: as §1
# [21] = biological target: GalNAc(a1-3)GalNAc(b1-3)Gal(a1-4)Gal(b1-4)GlcNAc
# Outline: as §1
# [22] = biological target: Glc(a1-4)Glc
# Outline: as §1
# [23] = biological target: Glc(b1-4)Glc
# Outline: as §1
# [24] = biological target: GlcA(b1-3)GlcNAc
# Outline: as §1
# [25] = biological target: GlcNAc(b1-2)Man(a1-3)[GlcNAc(b1-2)Man(a1-6)]Man(b1-4)GlcNAc(b1-4)GlcNAc
# Outline: as §1
# [26] = biological target: GlcNAc(b1-2)[GlcNAc(b1-6)]Man(a1-6)[GlcNAc(b1-2)Man(a1-3)][GlcNAc(b1-4)]Man(b1-4)GlcNAc(b1-4)GlcNAc
# Outline: as §1
# [27] = biological target: GlcNAc(b1-3)Man
# Outline: as §1
# [28] = biological target: GlcNAc6S(b1-3)Gal(b1-4)GlcNAc
# Outline: as §1
# [29] = biological target: Man(a1-3)[Man(a1-6)]Man(a1-6)[Man(a1-3)]Man
# Outline: as §1
# [30] = biological target: Neu5Ac(a2-3)Gal(b1-3)[Neu5Ac(a2-6)]GalNAc
# Outline: as §1
# [31] = biological target: Neu5Ac(a2-3)Gal(b1-4)[Fuc(a1-3)]GlcNAc(b1-3)Gal
# Outline: as §1
# [32] = biological target: Neu5Ac(a2-6)Gal(b1-4)GlcNAc(b1-3)GalNAc
# Outline: as §1
# [33] = biological target: Neu5Ac(a2-6)GalNAc(b1-4)GlcNAc
# Outline: as §1
# [34] = biological target: Neu5Ac(a2-8)Neu5Ac(a2-3)[Gal(b1-3)GalNAc(b1-4)]Gal(b1-4)Glc
# Outline: as §1
# [35] = biological target: Neu5Ac(a2-8)Neu5Ac(a2-8)Neu5Ac(a2-8)Neu5Ac(a2-3)[GalNAc(b1-4)]Gal(b1-4)Glc
# Outline: as §1
# [36] = biological target: Neu5Ac(b2-6)Gal(b1-4)GlcNAc
# Outline: as §1
# [37] = biological target: Neu5Gc(a2-3)Gal(b1-3)GlcNAc
# Outline: as §1
binder,measurement,setting,value
Gal 9 (Canis lupus) (protein) MAFSSSQPPYLSPGVPFSGKIQGGLQDGLKITINGTILYCNGTRFAVNFHSGHSDSDIAFHFNPRFEEGGYVVCNTKQKGSWGSEERKMQMPFQMGNPFELCFMVNSCDFKVTVNGSHFTQYSHRVPFHYVDTLSITGAVQLSYISFQSPGVWQSSSAPITQTVIHTVQTTPGQPFPNPIIPPTAYPTPTYPMPFFTSIPGGLYPSKSIIVSGTVLPGAKRFHINLRSGNDIAFHLNPRFNENTVVRNMQINNSWGSEERSLPRKMPFVQGQSFSVWIMCEGHCFKVAVDGEHLFEYYHRLKNLLAINNMEVAGDVQLTHVQT,glycan array binding signal (z-score),[1],-0.285
same,glycan array binding signal (z-score),[2],-0.26
same,glycan array binding signal (z-score),[3],2.88
same,glycan array binding signal (z-score),[4],9.39
same,glycan array binding signal (z-score),[5],5.36
same,glycan array binding signal (z-score),[6],2.68
same,glycan array binding signal (z-score),[7],-0.288
same,glycan array binding signal (z-score),[8],-0.156
same,glycan array binding signal (z-score),[9],-0.337
same,glycan array binding signal (z-score),[10],-0.346
same,glycan array binding signal (z-score),[11],0.104
same,glycan array binding signal (z-score),[12],-0.296
same,glycan array binding signal (z-score),[13],3.45
same,glycan array binding signal (z-score),[14],-0.287
same,glycan array binding signal (z-score),[15],-0.315
same,glycan array binding signal (z-score),[16],0.09
same,glycan array binding signal (z-score),[17],5.93
same,glycan array binding signal (z-score),[18],0.396
same,glycan array binding signal (z-score),[19],3.83
same,glycan array binding signal (z-score),[20],0.222
same,glycan array binding signal (z-score),[21],3.04
same,glycan array binding signal (z-score),[22],-0.327
same,glycan array binding signal (z-score),[23],-0.311
same,glycan array binding signal (z-score),[24],-0.341
same,glycan array binding signal (z-score),[25],-0.332
same,glycan array binding signal (z-score),[26],-0.338
same,glycan array binding signal (z-score),[27],-0.347
same,glycan array binding signal (z-score),[28],-0.104
same,glycan array binding signal (z-score),[29],-0.346
same,glycan array binding signal (z-score),[30],-0.055
same,glycan array binding signal (z-score),[31],-0.343
same,glycan array binding signal (z-score),[32],-0.178
same,glycan array binding signal (z-score),[33],-0.345
same,glycan array binding signal (z-score),[34],-0.302
same,glycan array binding signal (z-score),[35],-0.331
same,glycan array binding signal (z-score),[36],-0.331
same,glycan array binding signal (z-score),[37],0.216
